Test results from PubChem BioAssay AID651640 (Broad Institute, 2012).
“And” between values parts separate entries of the source, which are not always exact repeats. Identical values can stand only once. Out of some 350,000 compounds screened, about 6,000 (1.7%) were called active. About 5% were inconclusive and are not listed. Cut-off read from the data, not from the text of the source: active = CPE inhibition above about 20% (passing the limit was not always enough); inconclusive = no clear call, values can overlap the other calls; tested in BHK-21 cells. Only a selection was taken, and actives are over-represented in it overall. Some compounds were tested as several samples or in several runs, with calls that do not always agree.

assay: inhibitors of DENV2 cytopathic effect, primary screen, cell-based, plate reader, single concentration (AID 651640); details: DENV2-infected cells, cytopathic effect rescue, at 9.99 µM, stronger effect = higher value;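 note: 0% = median of neutral control wells and 100% = median of positive control wells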

SMILES	CPE inhibition
[N-]=[N+]=Nc1ccccc1C[C@@]1(C(=O)NCc2ccccc2)N=C(c2ccc(OCCCO)cc2)O[C@@H]1c1ccccc1	33.8% (active)
COc1ccc(C#Cc2cnc3c(c2)C(=O)N([C@H](C)CO)C[C@@H](C)[C@@H](CN(C)C(=O)CN(C)C)O3)cc1	33.2% (active)
CCCNC(=O)C[C@H]1CC[C@H]2[C@@H](COC[C@H](O)CN2C(=O)Nc2c(C)noc2C)O1	40.9% (active)
Cc1c(CCC(=O)O)c(=O)oc2c(C)c(OCc3ccccc3Cl)ccc12	-5.66% (inactive)
CO[C@@H]1CN(C)C(=O)c2cc(NC(=O)Nc3cc(F)ccc3F)ccc2OC[C@H](C)N(C)C[C@@H]1C	-0.0135% (inactive)
C[C@@H]1CN([C@H](C)CO)C(=O)c2cc(-c3ccccc3F)cnc2O[C@H]1CN(C)C(=O)CN(C)C	-0.853% (inactive)
C[C@@H]1CN([C@@H](C)CO)C(=O)c2cc(NC(=O)NC3CCCCC3)ccc2O[C@@H](C)CCCCO[C@H]1CN(C)Cc1ccccc1	1.48% (inactive)
CN(C)C(=O)[C@@H]1[C@@H](CO)[C@@H]2Cn3c(cccc3=O)[C@@H]2N1C(=O)C1CCC1	-0.032% (inactive)
O=C(C[C@@H]1CC[C@H](NC(=O)Cc2ccccn2)[C@H](CO)O1)NCCc1ccncc1	1.65% (inactive)
COc1ccc(S(=O)(=O)N(C)C[C@@H]2OCCCC[C@@H](C)Oc3ccc(NC(=O)CCCN(C)C)cc3C(=O)N([C@@H](C)CO)C[C@@H]2C)cc1	0.066% (inactive)
C[C@@H]1CN([C@H](C)CO)C(=O)c2cc(C#Cc3cccnc3)cnc2O[C@@H]1CN(C)Cc1ccc(F)cc1	-0.76% (inactive)
C[C@H](O)C#Cc1ccc2c(c1)O[C@H](CN(C)Cc1ccccn1)[C@@H](C)CN([C@@H](C)CO)S2(=O)=O	3.01% (inactive)
CCCOC(=O)c1c(NC(=O)c2cnn3c2NC(c2ccccc2)CC3C(F)(F)F)sc2c1CCCC2 (centres undefined)	84.1% (active)
COc1ccc(NC(=O)N(C)C[C@H]2OCCCC[C@@H](C)Oc3ccc(NS(=O)(=O)c4ccc(F)cc4)cc3C(=O)N([C@H](C)CO)C[C@H]2C)cc1	10.2% (inactive)
CO[C@@H]1CN(C)C(=O)c2ccc(NC(=O)Nc3ccccc3)cc2OC[C@H](C)N(C(=O)CC2CC2)C[C@@H]1C	-5.7% (inactive)
Cc1ccccc1S(=O)(=O)N1[C@@H](C#N)[C@H](c2ccccc2)[C@@H]1CO	8.15% (inactive)
Cc1ccc(S(=O)(=O)CCC(=O)OCC(=O)NCCc2ccc(S(N)(=O)=O)cc2)cc1	2.48% (inactive)

SMILES	CPE inhibition
COc1cc2c(cc1OC)C(c1cccc([N+](=O)[O-])c1)=NCC2	3% (inactive)
CN1c2ccc(-c3cccc(F)c3)cc2[C@@H]2[C@@H](CCN2C(=O)Nc2ccccc2F)[C@@H]1CO	-9.74% (inactive)
CC(C)(C)[C@H]1C=C(C(=O)NCc2ccccc2)O[C@@H](OCc2ccc(CO)cc2)C1	51.1% (active) and -3.51% (inactive)
C[C@H](CO)N1C[C@H](C)[C@@H](CN(C)C(=O)CCC(F)(F)F)OCCCC[C@H](C)Oc2ccc(NC(=O)C3CCCCC3)cc2C1=O	-0.808% (inactive)
COc1cc2c(cc1OC)C(Nc1ccc(S(N)(=O)=O)cc1)=NC(C)(C)C2	23.5% (active)
O=C(C[C@@H]1CC[C@H]2[C@@H](COC[C@H](O)CN2S(=O)(=O)c2ccccc2)O1)NCCN1CCCC1	-4.25% (inactive)
COc1ccc2c3c([nH]c2c1)[C@@H](CO)N(Cc1nccs1)CC31CCN(C(=O)C2CCCC2)CC1	-11.8% (inactive)
CCS(=O)(=O)N1CC2(CN(C(=O)c3ccc(F)cc3)[C@@H](CO)c3c2c2ccc(OC)cc2n3C)C1	-7% (inactive)
CCOC(=O)/C=C/c1ccc(C(F)(F)F)cc1S(=O)(=O)NC(C)(C)C	23.6% (active)
O=C(NCc1ccccc1)C1=C[C@H](C2CC2)C[C@H](OCc2ccc(CO)cc2)O1	-16.3% (inactive) and 0.479% (inactive)
COc1cccc(S(=O)(=O)Nc2ccc3c(c2)C(=O)N(C)C[C@@H](OC)[C@@H](C)CN[C@@H](C)CO3)c1	2.43% (inactive)
C[C@@H]1CN([C@H](C)CO)C(=O)c2cc(C#Cc3ccccn3)cnc2O[C@H]1CN(C)CC1CCOCC1	-1.46% (inactive)
COC(=O)CN1C(=O)[C@H]2[C@@H](C3CC3)N3C(=O)CN(Cc4ccc(-c5ccccc5)cc4)C(=O)[C@@]3(Cc3ccccc3)[C@H]2C1=O	3.26% (inactive)
C[C@@H]1CN([C@H](C)CO)C(=O)c2cccc(NC(=O)Nc3cccc4ccccc34)c2O[C@@H]1CN(C)C(=O)Nc1cccc2ccccc12	4.21% (inactive)
O=C(Nc1ccc(C(F)(F)F)cc1)N[C@@H]1CC[C@H](CCNC(=O)c2ccccc2F)O[C@@H]1CO	5.46% (inactive)
C[C@H]1CCCCO[C@H](CN(C)CC2CC2)[C@@H](C)CN([C@@H](C)CO)C(=O)c2cc(NS(C)(=O)=O)ccc2O1	2.25% (inactive)
COCC#Cc1ccc2c(c1)O[C@H](CN(C)C(=O)CN(C)C)[C@@H](C)CN([C@H](C)CO)S2(=O)=O	-5.36% (inactive)
